The values below come from ChEMBL document CHEMBL2218924, “A broad activity screen in support of a chemogenomic map for kinase signalling research and drug discovery” (Biochem J, 2013).

Assay [1] concerns the target Focal adhesion kinase 1 (Homo sapiens) (UniProt Q05397). Conditions: at 10 µM.
For assay [2], the target named is Fibroblast growth factor receptor 1 (Homo sapiens) (UniProt P11362). As to conditions: at 1 µM.
For assay [3] the target is unchanged. Conditions: at 10 µM.
Assay [4] has as its target Fibroblast growth factor receptor 3 (Homo sapiens) (UniProt P22607). As to conditions: at 10 µM.
Assay [5] addresses Fibroblast growth factor receptor 4 (Homo sapiens) (UniProt P22455). As to conditions: at 10 µM.
Assay [6] concerns the target Tyrosine-protein kinase Fer (Homo sapiens) (UniProt P16591). As to conditions: at 1 µM.
Assay [7] has the same target. As to conditions: at 10 µM.
The target of assay [8] is Vascular endothelial growth factor receptor 1 (Homo sapiens) (UniProt P17948). Conditions: at 1 µM.
Chain of Vascular endothelial growth factor receptor 1 (Homo sapiens) (P17948 whole entry): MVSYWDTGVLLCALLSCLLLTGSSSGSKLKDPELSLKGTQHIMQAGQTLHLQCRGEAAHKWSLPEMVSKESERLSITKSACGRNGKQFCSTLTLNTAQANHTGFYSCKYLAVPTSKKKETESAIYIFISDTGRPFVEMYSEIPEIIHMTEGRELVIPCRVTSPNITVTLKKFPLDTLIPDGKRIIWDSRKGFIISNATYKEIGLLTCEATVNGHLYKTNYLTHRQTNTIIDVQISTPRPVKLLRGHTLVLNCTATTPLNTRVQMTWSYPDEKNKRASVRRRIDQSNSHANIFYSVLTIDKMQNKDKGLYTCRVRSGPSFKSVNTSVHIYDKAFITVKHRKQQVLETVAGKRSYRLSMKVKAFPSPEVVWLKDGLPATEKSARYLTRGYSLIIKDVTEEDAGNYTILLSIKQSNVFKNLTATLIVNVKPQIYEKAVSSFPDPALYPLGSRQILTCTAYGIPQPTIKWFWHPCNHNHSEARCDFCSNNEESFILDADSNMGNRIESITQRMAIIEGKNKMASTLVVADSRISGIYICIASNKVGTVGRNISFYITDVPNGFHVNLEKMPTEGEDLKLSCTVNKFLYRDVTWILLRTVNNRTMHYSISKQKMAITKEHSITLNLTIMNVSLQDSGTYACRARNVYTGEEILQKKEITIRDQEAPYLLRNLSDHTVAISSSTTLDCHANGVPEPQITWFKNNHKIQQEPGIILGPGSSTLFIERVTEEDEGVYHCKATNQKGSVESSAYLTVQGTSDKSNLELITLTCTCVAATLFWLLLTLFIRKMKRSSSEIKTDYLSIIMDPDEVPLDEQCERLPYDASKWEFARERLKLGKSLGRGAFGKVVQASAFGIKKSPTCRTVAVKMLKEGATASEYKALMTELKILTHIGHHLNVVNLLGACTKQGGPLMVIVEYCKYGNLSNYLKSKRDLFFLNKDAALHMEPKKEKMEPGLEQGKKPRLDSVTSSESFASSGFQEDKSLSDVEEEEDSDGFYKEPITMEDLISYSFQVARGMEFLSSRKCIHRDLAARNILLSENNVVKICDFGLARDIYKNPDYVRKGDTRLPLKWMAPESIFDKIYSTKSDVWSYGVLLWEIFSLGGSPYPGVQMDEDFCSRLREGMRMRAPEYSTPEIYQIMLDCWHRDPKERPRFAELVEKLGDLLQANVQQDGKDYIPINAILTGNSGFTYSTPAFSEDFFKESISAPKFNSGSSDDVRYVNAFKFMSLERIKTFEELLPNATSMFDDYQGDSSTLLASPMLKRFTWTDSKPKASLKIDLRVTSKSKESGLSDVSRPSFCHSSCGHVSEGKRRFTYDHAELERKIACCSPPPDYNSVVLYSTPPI
Assay [9] has the same target. As to conditions: at 10 µM.
In assay [10] the target is Receptor-type tyrosine-protein kinase FLT3 (Homo sapiens) (UniProt P36888). Conditions: at 10 µM.
The target of assay [11] is Vascular endothelial growth factor receptor 3 (Homo sapiens) (UniProt P35916). As to conditions: at 1 µM.
In assay [12] the target is Fibroblast growth factor receptor 2 (Homo sapiens) (UniProt P21802). As to conditions: at 1 µM.
Chain of Fibroblast growth factor receptor 2 (Homo sapiens) (P21802 22-821 limits assumed): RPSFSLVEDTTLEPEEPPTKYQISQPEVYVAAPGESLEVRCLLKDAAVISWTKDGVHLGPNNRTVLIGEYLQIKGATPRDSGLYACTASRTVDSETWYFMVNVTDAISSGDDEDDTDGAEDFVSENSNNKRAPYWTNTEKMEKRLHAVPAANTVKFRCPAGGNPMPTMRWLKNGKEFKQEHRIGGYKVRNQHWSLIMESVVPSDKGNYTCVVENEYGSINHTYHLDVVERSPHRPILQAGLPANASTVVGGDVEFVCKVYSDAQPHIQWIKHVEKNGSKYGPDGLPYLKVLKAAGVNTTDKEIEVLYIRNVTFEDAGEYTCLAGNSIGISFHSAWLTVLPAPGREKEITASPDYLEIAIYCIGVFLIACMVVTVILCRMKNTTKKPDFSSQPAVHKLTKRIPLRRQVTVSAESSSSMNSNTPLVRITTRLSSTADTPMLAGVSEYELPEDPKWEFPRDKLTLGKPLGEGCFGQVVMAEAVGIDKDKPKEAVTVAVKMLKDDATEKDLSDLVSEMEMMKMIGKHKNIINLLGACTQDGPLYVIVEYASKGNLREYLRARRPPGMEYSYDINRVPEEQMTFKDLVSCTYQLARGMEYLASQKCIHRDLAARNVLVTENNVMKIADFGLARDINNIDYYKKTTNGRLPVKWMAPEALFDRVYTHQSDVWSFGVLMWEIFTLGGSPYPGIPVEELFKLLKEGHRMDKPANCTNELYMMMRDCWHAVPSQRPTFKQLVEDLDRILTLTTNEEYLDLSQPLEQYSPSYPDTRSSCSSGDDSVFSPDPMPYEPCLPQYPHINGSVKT
For assay [13] the target is unchanged. Conditions: at 10 µM.
For assay [14], the target named is Fibroblast growth factor receptor 3 (Homo sapiens) (UniProt P22607). Conditions: at 1 µM.
Assay [15] concerns the target Tyrosine-protein kinase Fes/Fps (Homo sapiens) (UniProt P07332). As to conditions: at 1 µM.
Assay [16] shares this target. As to conditions: at 10 µM.
For assay [17], the target named is Tyrosine-protein kinase Fgr (Homo sapiens) (UniProt P09769). Conditions: at 10 µM.
Assay [18] deals with Receptor-type tyrosine-protein kinase FLT3 (Homo sapiens) (UniProt P36888). Conditions: at 1 µM.
The target in assay [19] is Fibroblast growth factor receptor 4 (Homo sapiens) (UniProt P22455). Conditions: at 1 µM.
Chain of Fibroblast growth factor receptor 4 (Homo sapiens) (P22455 22-802 limits assumed): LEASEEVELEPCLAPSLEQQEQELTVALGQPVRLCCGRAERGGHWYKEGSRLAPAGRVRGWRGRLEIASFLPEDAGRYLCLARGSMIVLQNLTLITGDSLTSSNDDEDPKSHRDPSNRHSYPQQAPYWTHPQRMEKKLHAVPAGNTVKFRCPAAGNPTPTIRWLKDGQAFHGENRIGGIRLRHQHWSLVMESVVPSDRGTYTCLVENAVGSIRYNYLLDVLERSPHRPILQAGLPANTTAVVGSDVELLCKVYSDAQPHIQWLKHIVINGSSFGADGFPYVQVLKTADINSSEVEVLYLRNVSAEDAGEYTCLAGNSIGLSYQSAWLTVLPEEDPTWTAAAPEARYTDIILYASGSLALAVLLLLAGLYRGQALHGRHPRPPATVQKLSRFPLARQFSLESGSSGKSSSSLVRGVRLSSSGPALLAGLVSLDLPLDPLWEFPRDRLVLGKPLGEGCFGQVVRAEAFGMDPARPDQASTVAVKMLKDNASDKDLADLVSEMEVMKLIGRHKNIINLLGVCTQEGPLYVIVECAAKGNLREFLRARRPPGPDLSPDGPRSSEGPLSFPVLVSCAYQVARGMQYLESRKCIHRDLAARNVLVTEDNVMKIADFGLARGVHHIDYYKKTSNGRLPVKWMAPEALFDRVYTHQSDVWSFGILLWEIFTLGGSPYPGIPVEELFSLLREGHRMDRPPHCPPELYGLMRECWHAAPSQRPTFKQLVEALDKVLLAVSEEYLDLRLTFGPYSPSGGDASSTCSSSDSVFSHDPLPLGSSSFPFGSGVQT
Assay [20] deals with Tyrosine-protein kinase Fgr (Homo sapiens) (UniProt P09769). Conditions: at 1 µM.

Structures are written as SMILES.

Chain of Focal adhesion kinase 1 (Homo sapiens) (Q05397 2-1052 limits assumed): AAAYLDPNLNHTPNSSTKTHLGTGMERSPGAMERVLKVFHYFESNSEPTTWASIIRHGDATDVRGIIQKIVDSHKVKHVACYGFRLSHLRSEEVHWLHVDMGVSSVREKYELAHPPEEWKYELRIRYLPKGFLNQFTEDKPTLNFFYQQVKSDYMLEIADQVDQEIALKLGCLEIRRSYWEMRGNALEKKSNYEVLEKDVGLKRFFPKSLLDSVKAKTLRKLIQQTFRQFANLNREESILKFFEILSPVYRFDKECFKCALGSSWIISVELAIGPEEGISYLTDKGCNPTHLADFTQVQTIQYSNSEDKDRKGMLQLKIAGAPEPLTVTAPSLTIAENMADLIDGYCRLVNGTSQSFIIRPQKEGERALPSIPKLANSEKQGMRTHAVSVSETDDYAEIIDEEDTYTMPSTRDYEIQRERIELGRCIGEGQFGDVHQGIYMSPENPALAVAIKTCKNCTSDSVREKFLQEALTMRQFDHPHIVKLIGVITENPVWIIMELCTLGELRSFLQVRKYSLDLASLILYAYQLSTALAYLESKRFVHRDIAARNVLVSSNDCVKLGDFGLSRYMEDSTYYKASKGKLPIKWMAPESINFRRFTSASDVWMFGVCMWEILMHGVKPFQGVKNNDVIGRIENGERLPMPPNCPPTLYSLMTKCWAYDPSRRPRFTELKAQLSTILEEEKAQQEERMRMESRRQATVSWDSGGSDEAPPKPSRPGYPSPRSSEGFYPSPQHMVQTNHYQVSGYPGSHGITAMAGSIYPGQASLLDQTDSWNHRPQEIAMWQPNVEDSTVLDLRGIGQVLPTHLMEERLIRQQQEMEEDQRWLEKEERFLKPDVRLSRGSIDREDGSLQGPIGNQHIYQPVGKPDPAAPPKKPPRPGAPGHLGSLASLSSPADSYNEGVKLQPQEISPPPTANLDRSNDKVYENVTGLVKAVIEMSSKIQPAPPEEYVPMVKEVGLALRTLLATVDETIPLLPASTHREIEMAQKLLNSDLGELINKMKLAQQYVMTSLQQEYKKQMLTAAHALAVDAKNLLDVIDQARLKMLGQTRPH
Chain of Fibroblast growth factor receptor 1 (Homo sapiens) (P11362 22-822 limits assumed): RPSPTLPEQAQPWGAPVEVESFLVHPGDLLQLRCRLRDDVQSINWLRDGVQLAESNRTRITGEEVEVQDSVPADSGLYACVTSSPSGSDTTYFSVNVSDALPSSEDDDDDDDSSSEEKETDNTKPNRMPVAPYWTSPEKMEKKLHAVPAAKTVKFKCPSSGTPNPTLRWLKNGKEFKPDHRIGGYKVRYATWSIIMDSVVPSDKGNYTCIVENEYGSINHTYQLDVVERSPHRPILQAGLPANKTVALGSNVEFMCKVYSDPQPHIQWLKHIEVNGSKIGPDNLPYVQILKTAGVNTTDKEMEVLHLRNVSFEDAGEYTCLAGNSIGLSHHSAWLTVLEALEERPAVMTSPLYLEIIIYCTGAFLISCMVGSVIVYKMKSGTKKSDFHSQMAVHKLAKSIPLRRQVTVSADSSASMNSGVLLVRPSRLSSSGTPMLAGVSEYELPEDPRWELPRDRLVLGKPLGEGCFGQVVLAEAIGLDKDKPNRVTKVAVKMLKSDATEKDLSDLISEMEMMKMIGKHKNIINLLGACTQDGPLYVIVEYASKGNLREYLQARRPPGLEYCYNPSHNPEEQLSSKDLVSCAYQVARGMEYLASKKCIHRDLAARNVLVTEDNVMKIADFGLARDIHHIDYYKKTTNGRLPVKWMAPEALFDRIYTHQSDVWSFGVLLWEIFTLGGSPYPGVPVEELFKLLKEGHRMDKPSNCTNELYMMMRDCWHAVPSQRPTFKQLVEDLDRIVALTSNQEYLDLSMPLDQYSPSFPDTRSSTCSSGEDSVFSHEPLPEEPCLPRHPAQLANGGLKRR

What is called residual activity is the signal under treatment as a percentage of the control signal. For `O=C(Nc1ccc(Cl)cc1)c1ccccc1NCc1ccncc1`, the residual activity in assay [1] was found to be 73%; in assay [2], 75%; in assay [3], 10%; in assay [4] it was 73%; in assay [5] it was 78%; in assay [6] it was 131%. Besides, the residual activity turned out to be 101% in assay [7]; 0% in assay [8]; 2% in [9]; 65% in [10]; 0% in assay [11].
As for `CC(C)c1nn(-c2c(Cl)cccc2Cl)c2nc(Cc3ccc(OCCO)cc3)[nH]c(=O)c12`, the residual activity in [1] turned out to be 66%; in [2] it was 70%; in assay [3], 27%; in [12], 108%; in assay [13] it was 86%; in assay [14], 104%. Moreover, the residual activity turned out to be 99% in [4]; 100% in [6]; 95% in [7]; 109% in assay [15]; 97% in [16]; 95% in assay [17]. The residual activity in [8] was 90%; in assay [9], 82%; in [18], 81%; in assay [10], 81%; in [11], 84%.
`CCCCc1c(-c2ccc(O)cc2)[nH]c2nccnc12`: the residual activity in assay [1] is 19%; in assay [2], 41%; in assay [3], 11%; in assay [12], 85%; in [13] it was 59%; in [19], 127%. In addition, the residual activity in [5] is 99%; in assay [6] it was 86%; in assay [7], 81%; in [15] it was 35%; in assay [16] it was 12%; in assay [20], 57%. Besides, the residual activity in assay [17] stood at 36%; in [8] it was 43%; in assay [9] it was 11%; in assay [18] it was 29%; in [10] it was 6%; in assay [11] it was 6%.
As to `Cn1sc(=O)n(Cc2ccccc2)c1=O`, the residual activity in [1] stood at 61%; in assay [2], 92%; in [3] it was 86%; in assay [14], 135%; in [4], 126%; in assay [6], 90%. For the same compound, the residual activity came to 91% in [7]; 93% in assay [15]; 85% in [16]; 90% in assay [20]; 95% in assay [17]; 85% in [8]. The residual activity in assay [9] came out at 73%; in [18], 86%; in [10], 81%; in assay [11], 85%.
Turning to `O=C1Cc2c([nH]c3ccc(Br)cc23)-c2ccccc2N1`, the residual activity in assay [1] worked out at 28%; in assay [2], 87%; in assay [3], 32%; in assay [14], 127%; in [4] it was 87%; in assay [5] it was 96%. Further, the residual activity in assay [15] was 63%; in assay [16] it was 38%; in assay [8], 77%; in [9], 39%; in assay [18], 65%; in assay [10], 34%. Further, the residual activity in [11] is 56%.
Take `O=C1Nc2ccc(Cl)cc2/C1=C/c1cc(Cl)c(O)c(Cl)c1`: the residual activity is 58% in [1]; 93% in assay [2]; 53% in [3]; 80% in assay [12]; 39% in assay [13]; 96% in assay [14]. The residual activity turned out to be 62% in assay [4]; 96% in [20]; 42% in [17]; 55% in assay [8]; 1% in assay [9]; 21% in [18]. Moreover, the residual activity in [10] was 1%; in assay [11] it was 3%.
As for `Nc1ncnc2c1cnn2-c1ccccc1`, the residual activity was 95% in assay [1]; 127% in assay [2]; 94% in assay [3]; 96% in [12]; 83% in assay [13]; 76% in assay [14]. Also, the residual activity in assay [4] came to 83%; in [5], 97%; in assay [17] it was 85%; in [8], 96%; in [9] it was 88%; in assay [18], 95%. For the same compound, the residual activity in assay [10] was found to be 55%; in [11], 99%.
On to `CN(C)S(=O)(=O)c1ccc2c(c1)/C(=C/c1cc3c([nH]1)CCCC3)C(=O)N2`, for which the residual activity in assay [1] worked out at 8%; in [2] it was 36%; in assay [3], 54%; in assay [12], 51%; in assay [13] it was 30%; in [4], 90%. Besides, the residual activity in assay [19] stood at 84%; in assay [5], 87%; in [6], 59%; in assay [7] it was 68%; in [15], 82%; in [16] it was 61%. The residual activity in [20] was 21%; in assay [17], 9%; in [8] it was 67%; in assay [9], 56%; in [18], 27%; in assay [10] it was 41%. The residual activity in [11] came out at 33%.
Take `O=C(c1cc2cc(O)ccc2[nH]1)c1cc2cc(O)ccc2[nH]1`: the residual activity is 65% in assay [1]; 40% in [2]; 5% in assay [3]; 83% in assay [12]; 24% in [13]; 70% in assay [14]. In addition, the residual activity in assay [4] worked out at 20%; in assay [7], 55%; in [16], 28%; in assay [20], 5%; in [17] it was 2%; in assay [8], 20%. Moreover, the residual activity was 2% in assay [9], 0% in assay [18], 0% in assay [10] and 4% in assay [11].
As for `NCCNc1ncc(C(N)=O)c(Nc2cccc(C(F)(F)F)c2)n1`, the residual activity in assay [1] was found to be 7%; in assay [2] it was 113%; in assay [3] it was 68%; in assay [12], 100%; in [13], 80%; in assay [6], 102%. Besides, the residual activity stood at 47% in assay [7]; 32% in assay [15]; 3% in [16]; 30% in assay [20]; 6% in [17]; 50% in assay [18]. In addition, in assay [10], the residual activity was determined as 5%.
In the case of `Nc1ncnc2c1c(-c1ccc(Oc3ccccc3)cc1)cn2C1CCCC1`, the residual activity in assay [1] was 46%; in assay [2] it was 13%; in [3] it was -1%; in [12], 37%; in [13], 3%; in [14], 41%. For the same compound, the residual activity in assay [4] worked out at 7%; in assay [19] it was 100%; in assay [5], 46%; in assay [6], 100%; in assay [7], 45%; in [15], 112%. For the same compound, the residual activity in [16] came out at 52%; in assay [20], 2%; in assay [17] it was 0%; in assay [8] it was 15%; in assay [9], 0%; in assay [18], 19%. The results for the residual activity in assay [10] and in assay [11] were 0% and 1%, respectively.
Turning to `Nc1nccc(-c2c(-c3ccc(F)cc3)ncn2C2CCNCC2)n1`, the residual activity in assay [1] is 71%; in [2], 119%; in assay [3] it was 27%; in assay [12], 113%; in [13], 67%; in [14], 120%. Besides, the residual activity was determined as 83% in [4], 25% in assay [17] and 69% in assay [11].
Turning to `CCOC(=O)c1c(C)[nH]c(/C=C2\C(=O)Nc3ccccc32)c1C`, the residual activity in [1] came out at 89%; in [2], 98%; in assay [3], 80%; in assay [12] it was 83%; in assay [13], 85%; in assay [15], 119%. For the same compound, the residual activity in [16] was determined as 80%; in assay [20], 87%; in assay [17], 74%; in [8] it was 38%; in [9] it was 15%; in assay [18] it was 6%. Further, the residual activity in assay [10] was determined as 9%; in assay [11], 1%.
